# According to PubChem BioAssay AID1490 (National Center for Advancing Translational Sciences (NCATS), 2009):
# The campaign covered roughly 310,000 compounds. About 11,000 (3.5%) were called active. Roughly 4% stayed inconclusive and do not appear here. Calls follow the shape of the dose curve; as a rule, active = well fitted inhibition curve with a large enough effect; inconclusive = small, poorly fitted or top-dose-only effect, or another doubt; inactive = no such curve, though single readings can be large or run the other way. The sample as a whole holds a higher share of actives than the screen did.
# Biological target: 4'-phosphopantetheinyl transferase ffp (Bacillus subtilis) (UniProt Q9F4F7)
# Assay: qHTS Assay for Inhibitors of Bacillus subtilis Sfp phosphopantetheinyl transferase (PPTase);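 also: the enzyme is Sfp with the accession as filed and its product quenches rhodamine fluorescence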;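 as to largest response in the series, negative = inhibition: 0% = enzyme reaction without inhibitor and -100% = no enzyme wells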
# Conditions: Biochemical Sfp PPTase activity
# How it was run: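 Buffer: 50 mM Hepes-Na pH 7.6, 10 mM MgCl2, 0.01% Nonidet P-40, 0.01% BSA. Enzyme 15 nM, pre-exposed to compound 15 min; substrates then added and fluorescence change tracked over 30 min.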
# Potency is read from the fitted curve at half-maximal effect.
Structure (SMILES),"largest response in the series, negative = inhibition",Potency
O=c1oc2ccccc2cc1-c1cn(-c2ccccc2)c(=S)[nH]1,–,35.5 µM (active)
Cc1cc(C)n(-c2nc(O)cc(=O)[nH]2)n1,–,15.8 µM (active)
COC(=O)C1CCN(C(=O)c2ccc3oc(Cc4ccc(Cl)cc4)nc3c2)CC1,16.5% (inactive),–
CC1CCCCN1C(=O)Cn1c(=O)oc2cc(S(=O)(=O)N3CCCCC3)ccc21 (stereo not drawn),10.7% (inactive),–
COc1ccc(NC(=S)N2CCCC(CO)C2)c(OC)c1 (stereo not drawn),-15.1% (inactive),–
Cc1sc2ncn(CC(=O)NCCCC(=O)N(C)Cc3ccccc3)c(=O)c2c1C,13.5% (inactive),–
COC(=O)[C@@]1(Cc2ccc(F)cc2)[C@H]2c3cc(C(=O)N4CCCC4)n(Cc4ccc(OC(F)(F)F)cc4)c3C[C@H]2CN1C(=O)c1ccccc1,24.5% (inactive),–
Cc1nn2c(=O)cc(COC(=O)c3ccc(NC(=O)C(C)(C)C)cc3)nc2s1,18.9% (inactive),–
Cc1ccc(/C=N/NC(=O)CSc2nc3ccccc3o2)cc1,-16.9% (inactive),–
COc1cc(C(C(=O)NC2CCCC2)N(Cc2ccccc2)C(=O)c2snc(C(N)=O)c2N)ccc1O (stereo not drawn),4.51% (inactive),–
O=C(CN1CCN(S(=O)(=O)/C=C/c2ccccc2)CC1)NC(=O)NCc1ccco1,-18.1% (inactive),–
CN(Cc1ccccc1)C(=O)CSc1nc2ccccc2[nH]1,9.63% (inactive),–
O=C(Oc1ccc(C(=S)N2CCOCC2)cc1)c1ccc(F)cc1,–,50.1 µM (active)
COc1ccc(/C(O)=C2/C(=O)C(=O)N(CCCN(C)C)C2c2ccccc2)cc1OC (stereo not drawn),6.96% (inactive),–
CCOC(=O)[C@]1(C(/C=C/c2ccco2)NC(=O)OC)CCCC1=O (stereo partly drawn),-6.29% (inactive),–
S=C(NCCc1ccccc1)N1CCCCC1,5.57% (inactive),–
CC(NCc1cccs1)C(=O)Nc1cc(Cl)cc(Cl)c1 (stereo not drawn),-16.2% (inactive),–
O=C(CN1CCN(c2ccc(O)cc2)CC1)Nc1cc(S(=O)(=O)N2CCOCC2)ccc1Cl,–,79.4 µM (active)
FC(F)(F)c1nnc2c3ccccc3c(Cl)nn12,10.4% (inactive),–
Cc1ccc(C2C3=C(Nc4[nH]n(-c5ccccc5)c(=O)c42)c2ccccc2C3=O)cc1 (stereo not drawn),-4.89% (inactive),–
O=C(O)C1CCN(c2ccc([N+](=O)[O-])cc2[N+](=O)[O-])CC1,13.6% (inactive),–
COC(=O)c1c(NC(=O)c2ccc(S(=O)(=O)N3CCOCC3)cc2)sc2c1CCN(C(C)C)C2,6.28% (inactive),–
COc1ccc(/C=C(/NC(=O)c2ccccc2)C(=O)Nc2cccc(C(=O)O)c2)cc1,2.19% (inactive),–

Structure (SMILES),"largest response in the series, negative = inhibition",Potency
C=CCCN(C(Cc1ccccc1)C(=O)OC)S(=O)(=O)c1cc(Br)ccc1Br (stereo not drawn),7.63% (inactive),–
O=S(=O)(NC(=S)Nc1ccccc1)c1ccc(F)cc1,–,20 µM (active)
Cc1cccc(C(=O)Nc2ccc(Oc3cnccn3)cc2)c1,11% (inactive),–
CN(c1ccccc1)c1ccc(/C=c2\s/c(=C(/C#N)C(=O)C(C)(C)C)n(Cc3ccco3)c2=O)cc1,-21.7% (inactive),–
COc1ccc(-n2cnnc2SCC(=O)Nc2cccc(S(N)(=O)=O)c2)cc1,3.4% (inactive),–
CCc1ccccc1NC(=O)CSc1nnc([C@@H](NC(=O)OC(C)(C)C)C(C)C)o1,0.218% (inactive),–
Cc1ccc(C(=O)NC(=S)NCCN2CCOCC2)cc1,0.183% (inactive),–
Cc1cc(C)c(C#N)c(Nc2cccc(Br)c2)n1,6.8% (inactive),–
CCOC(=O)C1=NO[C@@]2(C=C(Br)C(=O)[C@H]3O[C@H]32)C1,–,31.6 µM (active)
COC(=O)c1ccc(/C=N/N2C(C)CCCC2C)cc1 (stereo not drawn),13.3% (inactive),–
C[C@@H]1O[C@@H](OC[C@H]2O[C@@H](Oc3cc(O)c4c(c3)O[C@H](c3ccc(O)c(O)c3)CC4=O)[C@H](O)[C@@H](O)[C@@H]2O)[C@H](O)[C@H](O)[C@H]1O,2.86% (inactive),–
COC(=O)N/N=C/c1ccc(-c2ccc(Cl)c(Cl)c2)o1,-3.69% (inactive),–
CCCCC(CC)CNCc1cccn1CCN1CCOCC1 (stereo not drawn),-12.1% (inactive),–
Nc1nnnn1CC(=O)N/N=C/c1ccc(-c2cccc(Cl)c2)o1,–,25.1 µM (active)
O=C(N/N=C/C=C/c1ccco1)c1cccs1,–,10 µM (active)
CCOC(=O)c1ccccc1NC(=O)CC1Nc2ccccc2NC1=O (stereo not drawn),5.03% (inactive),–
CCOc1ccc2[nH]c(=O)c(C(c3nnnn3CCOC)N3CCOCC3)cc2c1 (stereo not drawn),17.1% (inactive),–
O=C1Nc2cc(C(=O)N3CCC(N4CCCCC4)CC3)ccc2S/C1=C\c1ccccc1,-28.2% (inactive),–
CCn1c(SCC(=O)NC2CC2)nnc1-c1ccncc1,12.1% (inactive),–
Cc1nc2c(c(=O)n1Cc1ccco1)c1nc3ccccc3nc1n2Cc1ccccc1,–,8.91 µM (active)
CC1(C)CC(CC(=O)O)C(=O)O1 (stereo not drawn),-8.59% (inactive),–
Cc1cccc(NC(=O)NC(=S)NC(=O)c2ccccc2)c1,18.4% (inactive),–
Cn1c2ccccc2c(=O)c2c(O)cccc21,1.81% (inactive),–

Structure (SMILES),"largest response in the series, negative = inhibition",Potency
O=C(Nc1cc2ccccc2oc1=O)C1CCCCC1,26.6% (inactive),–
COc1ccccc1-n1c(=S)[nH]c2c(sc(=S)n2-c2ccc(C)cc2C)c1=O,–,50.1 µM (active)
O=C(N/N=C/c1ccc([N+](=O)[O-])o1)c1cccc(S(=O)(=O)N2CCOCC2)c1,-9.66% (inactive),–
c1ccc(-c2ccccc2OCCN2CCCCC2)cc1,-19% (inactive),–
CC(C)Cn1c(=O)c2ccccc2n2c(CCC(=O)NCc3ccccn3)nnc12,15.4% (inactive),–
CC(C)C[C@@H](CC(=O)N[C@@H](CCC(=O)O)CC(=O)O)NC(=O)[C@@H]1CCCC[C@H]1NC(=O)C[C@@H](NC(=O)C[C@H](Cc1c[nH]c2ccccc12)NC(=O)[C@@H]1CCCC[C@H]1N)C(C)C,-18.7% (inactive),–
CCOC(=O)C1(Cc2cccc(OC)c2)CCN(Cc2csc(C(C)=O)c2)CC1,5.75% (inactive),–
NC(=O)c1nsc(C(=O)N(CCCN2CCOCC2)C(C(=O)NC2CCCCC2)c2ccc(Cl)cc2)c1N (stereo not drawn),15% (inactive),–
Cc1cccc2c1-c1sc(C(=O)NCCCN3CCc4ccccc4C3)cc1CO2,–,44.7 µM (active)
CN1CCN(C(=O)c2ccccc2NC(=O)COc2ccccc2Cl)CC1,18.2% (inactive),–
Cc1cc(SCc2c(F)cccc2Cl)nc(=O)[nH]1,1.28% (inactive),–
Cn1c(SCC(=O)N2CCCc3ccccc32)nc2ccccc2c1=O,0.535% (inactive),–
O=C(c1cc(C(=O)N2CCN(c3ccc(F)cc3)CC2)cc([N+](=O)[O-])c1)N1CCN(c2ccc(F)cc2)CC1,21.7% (inactive),–
Cc1ccccc1NC(=O)CCOc1ccccc1,2% (inactive),–
Cn1cc(C(=O)c2ccc(Cl)cc2Cl)cc1C(=O)NN,10.1% (inactive),–
CCn1c(=O)c(=O)[nH]c2c(=O)oc3ccc(S(=O)(=O)Nc4ccc(OC)cc4)cc3c21,5.45% (inactive),–
COC(=O)C1=C(C)NC2=C(C(=O)c3ccccc32)C1c1ccc(-c2ccc(C(=O)O)cc2)o1 (stereo not drawn),–,14.1 µM (active)
c1coc(CNc2ncnc3ccccc23)c1,8.96% (inactive),–
COC(=O)C1=C(C(=O)OC)C(c2cc([N+](=O)[O-])ccc2O)c2sc(=O)[nH]c2S1 (stereo not drawn),–,44.7 µM (active)
CCOC(=O)c1c(C)nn(-c2ncccc2NC(=O)CCC(=O)O)c1C,–,89.1 µM (active)
COc1cc2ccccc2cc1C(=O)Nc1nc(C)c(C(C)=O)s1,-2.33% (inactive),–
O=Cc1c(N2CCN(c3cccc(Cl)c3)CC2)nc2ccccn2c1=O,-4.2% (inactive),–
